# From PubChem BioAssay
# Only a selection was taken, and hits are over-represented in it overall.
# PKA kinase inh: PKA (human) kinase inhibition | PKA Kemptide phosphorylation, Kinase-Glo ATP luminescence | inhibition, % at 6 µM | hit rate 0.1% among 65,000;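 active means inhibition above the screen-wide mean inhibition plus 3 SD, cut at about 21% in these data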
# DAT uptake mod: human DAT dopamine uptake with cocaine, either direction | hit rate 1.3% among 110,000 | Q01959 | LLC-PK1 hDAT cells, [14C]-dopamine uptake with cocaine IC80; actives deviate in either direction | B-score at 10 µM;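 active means Z score or B-score, a plate-position-corrected score, falls beyond the plate's 99.7% confidence bounds, in either direction; inactive means both scores lie inside the 99.7% bounds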;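 further: scored against the spread of the other compound wells on the same plate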
# ROCK2 blocker: blocks human Rho kinase 2 activity; O75116; purified ROCK2, Kinase-Glo ATP depletion luminescence; inhibition, % at 6 µM; hit rate 0.35% among 60,000;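 active means inhibition above the screen-wide mean inhibition plus 3 SD, cut at about 18% in these data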;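 further: plate controls were DMSO wells for no effect and Y-27632 control wells after no-enzyme background subtraction for full effect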
# Target sequence (O75116 whole entry, looked up): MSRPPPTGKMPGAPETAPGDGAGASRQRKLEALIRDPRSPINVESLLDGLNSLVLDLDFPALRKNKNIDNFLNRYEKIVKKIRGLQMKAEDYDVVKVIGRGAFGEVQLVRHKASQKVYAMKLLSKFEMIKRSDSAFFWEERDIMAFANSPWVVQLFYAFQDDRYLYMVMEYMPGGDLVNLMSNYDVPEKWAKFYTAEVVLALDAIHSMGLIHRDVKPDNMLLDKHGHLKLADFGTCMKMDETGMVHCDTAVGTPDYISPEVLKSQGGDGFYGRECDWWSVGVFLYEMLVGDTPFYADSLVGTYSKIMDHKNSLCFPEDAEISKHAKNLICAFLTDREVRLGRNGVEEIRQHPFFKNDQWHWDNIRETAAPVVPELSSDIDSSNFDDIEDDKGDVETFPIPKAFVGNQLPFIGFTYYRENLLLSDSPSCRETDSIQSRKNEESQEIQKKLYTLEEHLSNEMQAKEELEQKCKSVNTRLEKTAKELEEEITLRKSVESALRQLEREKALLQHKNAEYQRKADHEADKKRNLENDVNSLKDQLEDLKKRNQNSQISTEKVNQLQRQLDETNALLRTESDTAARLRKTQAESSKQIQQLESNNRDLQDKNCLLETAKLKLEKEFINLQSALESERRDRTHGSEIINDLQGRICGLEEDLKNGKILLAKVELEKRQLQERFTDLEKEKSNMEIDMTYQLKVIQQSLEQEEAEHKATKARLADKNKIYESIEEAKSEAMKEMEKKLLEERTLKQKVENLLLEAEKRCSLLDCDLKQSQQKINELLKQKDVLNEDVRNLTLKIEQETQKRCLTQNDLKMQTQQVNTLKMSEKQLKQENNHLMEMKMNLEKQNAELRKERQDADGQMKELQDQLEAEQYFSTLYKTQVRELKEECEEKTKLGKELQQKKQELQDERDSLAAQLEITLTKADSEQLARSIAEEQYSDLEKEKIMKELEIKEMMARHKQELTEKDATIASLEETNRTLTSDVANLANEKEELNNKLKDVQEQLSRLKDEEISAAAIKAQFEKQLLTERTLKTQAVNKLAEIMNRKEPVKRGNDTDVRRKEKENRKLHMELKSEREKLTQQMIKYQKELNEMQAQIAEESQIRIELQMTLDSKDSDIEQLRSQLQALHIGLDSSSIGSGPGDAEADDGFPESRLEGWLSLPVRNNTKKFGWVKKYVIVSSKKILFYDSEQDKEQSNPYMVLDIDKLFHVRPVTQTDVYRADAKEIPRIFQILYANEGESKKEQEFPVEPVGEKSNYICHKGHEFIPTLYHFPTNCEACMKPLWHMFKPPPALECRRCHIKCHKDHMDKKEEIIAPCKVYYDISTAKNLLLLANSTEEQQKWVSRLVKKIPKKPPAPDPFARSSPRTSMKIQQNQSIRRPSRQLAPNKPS
# D1 allo mod: D1 dopamine receptor (human) allosteric modulation; P21728; HEK293 D1, CRE-luciferase, dopamine EC30 potentiation; actives deviate in either direction; B-score at 10 µM; hit rate 5.9% among 58,000; AID 641;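 active means luminescence count or its row- and column-corrected plate score outside the 99.7% band of the plate's sample wells, on either side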
# JNK3 inh: blocks human JNK3 kinase activity | P53779 | purified JNK3 kinase activity, HTS | inhibition, % at 8 µM | hit rate 0.61% among 60,000 | AID 746; in the data active means inhibition above about 17%;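 further: 0% = DMSO and 100% = reference inhibitor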
# D1 PAM confirm: confirmation of human D1 dopamine receptor allosteric modulators; shares compounds with D1 allo mod; HEK293 D1 CRE-luciferase, dopamine EC30 potentiation; active compounds read high; luminescence at 10 µM; hit rate 88% among 2,200;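 active means luminescence in either of two replicates above the same-plate mean plus 3 SD of the low-dose dopamine control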
# D1 no dopamine: secondary test of D1 modulators: activity without dopamine; shares compounds with D1 allo mod; HEK293 D1 CRE-luciferase, luminescence, no dopamine; active compounds read high; luminescence at 10 µM; hit rate 0.8% among 1,900; AID 646; in the data active means luminescence above about 3900
# Isoprot counter: alters isoproterenol CRE-luciferase response in HEK293 cells. shares compounds with D1 allo mod. HEK293 D1 CRE-luciferase, isoproterenol EC30 counter-screen. calls only at 10 µM. hit rate 63% among 2,200;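 active means luminescence in either replicate above plate mean of wells with a partly effective reference agonist dose plus 3 SD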;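 further: isoproterenol raises cAMP through native beta-adrenoceptor Gs so signal bypasses D1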
# The depositor's hits bear a star; i = inactive; . = no result shown; + = active, no number.
SMILES,PKA kinase inh,DAT uptake mod,ROCK2 blocker,D1 allo mod,JNK3 inh,D1 PAM confirm,D1 no dopamine,Isoprot counter
Cc1ccc(C2CC(c3ccccc3C)n3nc(N)nc3N2)cc1 (configuration not stated),1,-0.74,0,5.3*,-8,6604,1668,i
Cn1c(=O)n(CC(=O)O)c(=O)c2c1nc1n2CCS1,0,-0.36,-1,5.7*,-6,4976,1656,i
N#CCCCSC1=C(C#N)C(c2ccccc2Cl)CC(=O)N1 (configuration not stated),-5,-0.2,1,-0.034,-3,.,.,.
O=C(Nc1cccnc1)c1ccccc1F,10,0.35,5,-0.13,4,.,.,.
N#Cc1nc(-c2cccs2)oc1NCc1ccccc1,4,1.2,1,.,3,.,.,.
CCCS(=O)(=O)c1nnnn1-c1cccc(OC)c1,-5,-0.51,-1,-2.2,-1,.,.,.
COc1ccc(-c2cc(C(F)(F)F)nc(SCC(=O)N3CC(C)OC(C)C3)n2)cc1OC (configuration not stated),10,-1.8,1,6.2*,-11,18852*,1628,+
COc1cc(OC)cc(C(=O)Nn2cc(C(=O)N3CCN(C)CC3)c3ccccc3c2=O)c1,7,0.92,.,2.9*,.,5944*,1800,i
O=C(COC(=O)c1ccccn1)NCCCc1ccccc1,0,-0.35,3,0.051,1,.,.,.
O=C(NC1CC2CCC1C2)C1CCN(S(=O)(=O)c2ccc(-c3nn[nH]n3)cc2)CC1 (configuration not stated),11,-0.34,6,-0.84,-4,.,.,.
Cc1cc(C(F)F)n2ncc(C(=O)N3CCC(C(N)=O)CC3)c2n1,.,-0.83,.,.,.,.,.,.
CC1CCN(c2nnc(N)s2)CC1,15,-0.47,2,2.8*,0,4832,944,i
CCN1C(=O)c2cccc3c(S(=O)(=O)Nc4ccccn4)ccc1c23,8,-0.27,5,2.5*,-8,5724*,1712,i
Cn1c(SCc2ccon2)nc2ccccc2c1=O,10,-0.25,8,5.9*,3,6248*,1464,i
CCOc1nc(NCc2ccco2)nc(Nc2ccc(OC)cc2)n1,5,0.6,10,4.5*,8,10436*,1588,+
CCCNc1nc2c(c(=O)[nH]c(=O)n2C)n1CCC(C)C,6,0.31,9,7.5*,-3,12920*,1500,+
CCn1c(SCC(=O)c2ccccc2)nnc1-c1cccs1,.,1.9,.,.,.,.,.,.
CN(C)c1oc(-c2ccccc2Cl)nc1C#N,5,.,2,3.4*,-1,6136*,1600,i
CC(C)NC(=O)C1CCCN(S(=O)(=O)c2ccc(-n3cnnn3)cc2)C1 (configuration not stated),.,-0.35,.,.,.,.,.,.
Cc1ccc(S(=O)(=O)NCCCNC(=O)N2CCOCC2)cc1,6,1.5,5,3*,5,5144,1760,i
COc1ccc(N2CCN(c3nc(NCCc4ccc(OC)c(OC)c4)nc(OC)n3)CC2)cc1,-3,0.37,-6,2.8*,-9,11472*,1500,+
Nc1c(S(=O)(=O)c2cccs2)c2nc3ccccc3nc2n1CC1CCCO1 (configuration not stated),11,-0.51,6,5.9*,-2,12068*,1576,+
C=CCn1c(SCC(=O)Nc2ncc(Cc3ccc(Br)cc3)s2)nnc1-c1ccncc1,.,-0.5,.,.,.,.,.,.
COc1ccc(C2CC(C(F)(F)F)n3ncc(C(=O)NCc4cccnc4)c3N2)cc1OC (configuration not stated),5,0.53,-3,9.8*,0,18500*,1632,+
O=C1Nc2cc(Cl)ccc2Nc2cscc21,.,-0.71,.,.,.,.,.,.
SMILES,PKA kinase inh,DAT uptake mod,ROCK2 blocker,D1 allo mod,JNK3 inh,D1 PAM confirm,D1 no dopamine,Isoprot counter
CC(C)(C)Cc1nnc(NS(C)(=O)=O)s1,.,-0.69,.,.,.,.,.,.
O=C(c1cccc(-c2nnc(-c3ccccc3)o2)c1)N1CCCCC1,10,1.5,4,7.9*,-7,12576*,1552,+
O=C(Nc1cccnc1)c1cnn2c(C(F)F)cc(C3CC3)nc12,1,0.0083,3,5*,6,16636*,1580,+
N#CCCSc1ncnc2c1oc1ccccc12,1,-0.25,6,5.4*,28*,14144*,1812,+
CCOc1ccc2c(c1)-c1c(ssc1=S)C(C)(C)N2,.,0.2,.,.,.,.,.,.
COc1ccccc1-c1nc(C#N)c(NCc2ccc(F)cc2)o1,7,0.0032,4,-0.067,-3,.,.,.
CCOC(=O)CNC(=O)Cn1cnc2c(nnn2-c2cccc(Cl)c2)c1=O,1,2.2,10,-0.38,5,.,.,.
CCN(CC)C(=O)Oc1ccc2c(=O)c(-c3ccc(OC)cc3)coc2c1,10,-0.051,6,.,4,.,.,.
N#Cc1cc2c(nc1SCC(=O)Nc1sc3c(c1C#N)CCC3)CCCC2,.,-0.71,.,.,.,.,.,.
O=C(CCNS(=O)(=O)c1ccccc1F)NCc1ccc2c(c1)OCO2,9,0.6,4,.,-9,.,.,.
CCN(CC)S(=O)(=O)c1csc(C(=O)NC2CCCCC2)c1,5,-0.61,2,0.89,2,.,.,.
COc1ccc(CCNc2nnc(Sc3nnnn3-c3ccccc3)s2)cc1OC,7,1.8,0,5.3*,-1,10264*,1392,i
CCn1c2ccccc2c2nnc(SCc3ccc(C(=O)OC)o3)nc21,8,0.48,6,5.6*,0,9356*,1384,+
CCOCCSc1nc2c(c(=O)[nH]c(=O)n2C)n1CCCc1ccccc1,5,-0.056,9,5.6*,-4,12256*,1704,+
CCC(C)Sc1nc2c(c(=O)[nH]c(=O)n2C)n1C (configuration not stated),0,-0.5,-4,2.5,-3,.,.,.
O=C1OCc2ccc(NC(=O)C3CCCCC3)cc21,-2,-0.55,.,7.5*,.,7424,1748,i
CCOc1ccc(-c2nc(CSc3nncs3)cs2)cc1OC,-5,-0.43,.,23*,.,21360*,.,+
Cc1ccccc1NC(=O)c1nc[nH]c1C(=O)NCc1ccccc1,-2,-0.48,-1,5.1*,21*,14280*,1616,i
COc1ccccc1-c1nnc(SCC(=O)Nc2nc(-c3ccccc3)cs2)n1C,1,0.036,2,2.9*,-2,4120,1444,i
